This is a sample that favours compounds with a hit; in the whole collection about 3.5% have one here.
CHRM1 agonist: human M1 muscarinic receptor agonists, primary screen, Fluo-8 calcium fluorescence, CHO-K1 cells, HTS | Muscarinic acetylcholine receptor M1 (Homo sapiens), P11229 | CHO-K1 hM1, agonist mode; 0% DMSO, 100% acetylcholine EC100 | activation, % at 3 µM | actives 0.33% (n = 360,000);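 active = activation above the run's mean compound activation plus 3 SD, cut at about 16% in these data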;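 note: peak over basal fluorescence ratio within a 140 s kinetic read after compound addition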
CHRM1 antagonist: human M1 muscarinic receptor antagonists, primary screen, CHO-K1 cells, Fluo-8 calcium fluorescence, 1536-well | Muscarinic acetylcholine receptor M1 (Homo sapiens), P11229 | CHO-K1 hM1, ACh EC80 antagonist | inhibition, % at 3 µM | actives 1.3% (n = 360,000) | AID 588852, 2011;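 active = percent inhibition above its own plate's cutoff, namely the mean of that plate's compound wells plus 3 SD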;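 note: peak over basal fluorescence ratio during 140 s after agonist addition; 0% = ACh EC80 plus DMSO and 100% = DMSO alone without agonist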
CHRM1 PAM: human M1 muscarinic receptor positive allosteric modulators, primary screen, CHO-K1 cells, Fluo-8 calcium fluorescence, 1536-well. activation, % at 3 µM. actives 0.088% (n = 360,000). CHO-K1 hM1, ACh EC20; 0% = ACh EC20, 100% = maximal ACh. Muscarinic acetylcholine receptor M1 (Homo sapiens), P11229; in the data active = activation above about 19%, passing the limit was not always enough
Myeloid diff 2: induction of myeloid progenitor differentiation, primary screen, cell-based, flow cytometry, MLPCN library. ER-HoxA9 myeloid progenitors, lysozyme-GFP differentiation. calls only at 10 µM. actives 1% (n = 360,000);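 active = normalized GFP-positive differentiation at or above the plate's own cutoff, the solvent-only control mean plus 3 SD; inconclusive = no clear call, values can overlap the other calls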;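 note: cells exposed to compound for four days before flow analysis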
SKN-1 inh: suppressors of acrylamide-induced Pgst-4::GFP reporter in worms, primary screen, SKN-1 inhibitor project, whole organism, uHTS, GFP/RFP fluorescence ratio, strain VP596; C. elegans VP596 Pgst-4::GFP/RFP ratio, 24 h; inhibition, % at 21.8 µM; actives 0.49% (n = 360,000); AID 624304, 2012;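 active = interference check ratio from 0.5 to 1.5 plus GFP to RFP signal ratio inhibition reaching or exceeding a fixed threshold, cut at about 30% in these data, passing the limit was not always enough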
ATG4B inh: ATG4B protease inhibitors, primary screen, biochemical, fluorescence, uHTS. ATG4B cleavage of LC3-PLA2, NBD-HPC fluorescence, 1 h. inhibition, % at 8.33 µM. actives 0.51% (n = 340,000); in the data active = inhibition above about 40%
Target sequence (Q9Y4P1 whole entry, looked up): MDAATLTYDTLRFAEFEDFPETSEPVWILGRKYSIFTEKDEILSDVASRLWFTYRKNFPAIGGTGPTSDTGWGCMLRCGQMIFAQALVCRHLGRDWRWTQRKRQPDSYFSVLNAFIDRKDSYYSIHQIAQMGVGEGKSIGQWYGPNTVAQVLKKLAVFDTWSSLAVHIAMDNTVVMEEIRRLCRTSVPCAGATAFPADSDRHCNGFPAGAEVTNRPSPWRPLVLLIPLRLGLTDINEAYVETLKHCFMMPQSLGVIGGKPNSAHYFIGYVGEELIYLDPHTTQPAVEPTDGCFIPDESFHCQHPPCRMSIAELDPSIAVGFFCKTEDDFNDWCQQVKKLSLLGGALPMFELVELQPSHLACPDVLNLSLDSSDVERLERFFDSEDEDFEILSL
Myeloid diff: inducers of myeloid progenitor differentiation, confirmation, cell-based, GFP/Mac1 flow cytometry, cherry pick 01; actives 2% (n = 2,300); ER-HoxA9 myeloid progenitors, GFP/Mac1 double-positive flow; shares compounds with Myeloid diff 2; calls only;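 active = share of green or green-and-red cells above 9 and 9% in run 1 or 4 and 3% in run 2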
GFP autofluor: counter-screen for myeloid differentiation promoters: compound fluorescence; shares compounds with Myeloid diff 2; ER-HoxA9 myeloid progenitors, no estrogen, GFP autofluorescence flow cytometry; vehicle wells 0%, positive control 100%; fluorescence response, % (no concentration beside the values); actives 7.4% (n = 2,300); AID 651707;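 active = over 5% cells positive for green fluorescent reporter, or over 2% positive for both it and APC stain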;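 note: range taken on the double positive population between DMSO and positive control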
* hit, by the source's call; i = inactive; ? = inconclusive; / = not tested or not shown; + = active, no number.

SMILES	CHRM1 agonist	CHRM1 antagonist	CHRM1 PAM	Myeloid diff 2	SKN-1 inh	ATG4B inh	Myeloid diff	GFP autofluor
CC(C)Cn1c(N)c(C(=O)COC(=O)c2cnccn2)c(=O)n(C)c1=O	-1	-21	9	+	-1	-2	i	1
C=CCOC(=O)C1=C[C@@H](c2coc3ccccc3c2=O)C[C@@H](OCCCCO)O1	1	-6	9	i	14	-3	i	0
O=C(CSc1ccsc1[N+](=O)[O-])NCc1ccccc1	-7	2	0	i	3	11	/	/
COc1ccc(-c2nc(NCCN(C)C)nc3ccsc23)c(C)c1	-9	15	-19	i	13	/	/	/
Nc1ccc(N2CCN(c3ccc(F)cc3)CC2)cc1	-14	5	-12	+	0	-5	i	0
CSc1ccccc1NC(=O)CN1CCCCC1C (centres undefined)	-14	0	-3	i	-14	0	/	/
Oc1ccccc1N=Cc1c(O)ccc2oc3c(c12)CCCC3	-2	-17	5	i	12	-4	i	3
Cc1cccc(C)c1-n1nnnc1S(=O)(=O)Cc1ccccc1Cl	-4	-7	-1	i	-9	15	i	0
C[C@H]1CN([C@@H](C)CO)C(=O)CCCn2nncc2CO[C@H]1CN(C)S(=O)(=O)c1cccc(F)c1	-7	-9	2	i	10	/	i	0
O=C(Nc1ccccc1)OCCOc1ccccc1	-6	-1	5	i	-20	6	/	/
O=C(NCc1ccccn1)[C@@H]1CCCN1C(=O)[C@@H]1CCCN1C(=O)c1cccc(Cl)c1	/	/	/	i	1	/	i	0
CN(Cc1cc2ccccc2[nH]c1=O)C(=O)COc1ccccc1	-3	-16	10	i	6	0	/	/
O=C1/C(=C/c2cccnc2)SC(=S)N1c1ccccc1	-6	-1	5	i	-15	-13	/	/
COc1ccc(CN(C)C(=O)c2ccc(NS(=O)(=O)c3ccc(F)cc3)cc2)c(OC)c1	5	-2	3	i	7	-1	/	/
Cc1ncc([N+](=O)[O-])n1CC(=O)Nc1cc(Cl)ccc1Cl	-4	-10	2	i	2	-2	/	/
CCCCn1c(N)c(N(CC(C)C)C(=O)C2CCN(S(=O)(=O)c3ccc(Cl)cc3)CC2)c(=O)[nH]c1=O	-1	0	5	i	-5	-11	/	/
CC(C)(C)C(=O)N1CCN(c2nc3ccccc3s2)CC1	1	-9	12	i	12	-4	/	/
O=C(Nc1ccccc1)C1=C(c2ccccc2)S(=O)(=O)CCS1(=O)=O	-7	1	12	?	8	7	/	/
CCOc1ccc(C(=O)C[n+]2cccc3cc(C)ccc32)cc1	-8	22	-16	+	23	1	i	54*
CN1CCNC(=O)C1CC(=O)NCCc1ccccc1F (centres undefined)	-6	-9	13	i	-7	24	/	/
O=C(c1ccc([N+](=O)[O-])o1)N1CCN(c2nc3ccc(F)cc3s2)CC1	-3	-6	7	i	25	5	i	0
COc1ccccc1NC(=O)N1CCN(c2cc(-c3ccccc3)nc3ncnn23)CC1	-2	2	-8	i	4	5	i	0
Cc1cc([N+](=O)[O-])nn1CC(=O)N1CCc2ccccc2C1	-5	-22	0	i	20	-16	/	/
COc1ccc(F)cc1S(=O)(=O)n1nnc2ccccc21	-6	-4	5	i	12	-5	i	0
CCC(C)c1ccccc1NC(=O)Cc1coc2cc3c(cc12)CCC3 (centres undefined)	-7	0	-3	i	12	17	/	/
SMILES	CHRM1 agonist	CHRM1 antagonist	CHRM1 PAM	Myeloid diff 2	SKN-1 inh	ATG4B inh	Myeloid diff	GFP autofluor
CCc1ccc(C(=O)C[n+]2cccc3cc(OC)ccc32)cc1	-9	59*	-29	i	-14	0	i	0
CCOC(=O)CSc1ccc2ccccc2n1	-5	-11	3	i	-13	2	/	/
O=C(Nc1nnc([C@@H]2C[C@H](O)[C@@H](CO)O2)s1)NC1CCCCC1	0	-15	16	i	17	/	/	/
COc1cc(C2CC(=O)Nc3cc(C)c(C)cc32)cc(OC)c1OC (centres undefined)	6	-3	3	+	-7	-9	i	2
O=C(c1ccco1)N1CCN(c2ncnc3sc4c(c23)CCC4)CC1	-2	2	-6	i	0	22	/	/
CC(OC(=O)/C=C/c1ccc2ccccc2n1)C(=O)Nc1ccc(S(N)(=O)=O)cc1 (centres undefined)	-1	10	-1	i	14	-4	i	0
CCN(CC)S(=O)(=O)c1ccc2oc(SCC(=O)Nc3cc(C)on3)nc2c1	-4	-3	2	+	-13	-4	i	1
Cc1nn(CC(=O)NCc2ccccc2Cl)c(C)c1[N+](=O)[O-]	-6	8	-4	+	-11	3	i	1
COc1cc(/C=C(\C#N)C(N)=O)ccc1OCc1c(C)no[n+]1[O-]	-1	1	1	i	5	-3	/	/
CN(Cc1ccccc1)C(=O)CCC1CCN(C(=O)CCC(F)(F)F)CC1	-7	-6	7	i	0	-5	/	/
O=C(C1=C(O)C(=O)N(CCCN2CCOCC2)C1c1ccccn1)c1cc2ccccc2o1 (centres undefined)	-2	-9	-5	i	22	-7	i	1
CCC(C)(C)NC(=O)C(c1ccc(C)o1)N(C(=O)c1csnn1)c1cccc(F)c1 (centres undefined)	-4	-11	6	i	13	-1	i	0

Screens: PubChem, several laboratories
